Screens as filed in PubChem BioAssay.
HSP90 refold inh: HSP90 refolding inhibition in rabbit reticulocyte lysate. luciferase refolding luminescence, 3 h. inhibition, % at 5.6 µM. 0.91% of 290,000 active;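 active = inhibition above the screen-wide mean plus 3 SD, computed separately per campaign, cut at about 16% in these data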;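 note: 0% = DMSO wells and 100% = 60 µM geldanamycin wells; inhibitors lower the luminescence because luciferase stays unfolded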
SENP8 block-1: SENP8 protease inhibition. purified SENP8, Z-RLRGG-aminoluciferin cleavage, luminescence. AID 2540. Q96LD8. 1.2% of 330,000 active. inhibition, % at 10 µM; in the data active = inhibition above about 50%
Target sequence (Q96LD8 whole entry, looked up): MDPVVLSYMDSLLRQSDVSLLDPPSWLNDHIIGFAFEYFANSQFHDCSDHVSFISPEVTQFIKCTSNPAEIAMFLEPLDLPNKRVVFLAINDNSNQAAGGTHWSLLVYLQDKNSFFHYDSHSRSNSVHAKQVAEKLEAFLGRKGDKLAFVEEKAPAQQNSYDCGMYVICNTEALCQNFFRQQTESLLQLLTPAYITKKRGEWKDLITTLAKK
LGR2 antag: Drosophila LGR2 receptor signaling inhibition | HEK293 LGR2, CRE-luciferase, bursicon-stimulated, 4 h | AID 720647 | inhibition, % at 9.99 µM | 0.35% of 380,000 active;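 active = drop in luminescence signal, shown as inhibition above about 50% in the replicate tests, limit read from the data, passing the limit was not always enough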;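 note: agonist challenge used bursicon conditioned medium at about half maximal strength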
SENP7 block: SENP7 protease inhibition; Q9BQF6; recombinant SENP7, Z-RLRGG-aminoluciferin luminescence, 40 min; inhibition, % at 5 µM; 1.5% of 330,000 active; AID 434973;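 active = inhibition above about 50% at the single test dose, limit read from the data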;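 note: plate controls were DMSO with enzyme for no effect and no enzyme buffer wells for full effect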
Target sequence (Q9BQF6 706-1050 limits assumed): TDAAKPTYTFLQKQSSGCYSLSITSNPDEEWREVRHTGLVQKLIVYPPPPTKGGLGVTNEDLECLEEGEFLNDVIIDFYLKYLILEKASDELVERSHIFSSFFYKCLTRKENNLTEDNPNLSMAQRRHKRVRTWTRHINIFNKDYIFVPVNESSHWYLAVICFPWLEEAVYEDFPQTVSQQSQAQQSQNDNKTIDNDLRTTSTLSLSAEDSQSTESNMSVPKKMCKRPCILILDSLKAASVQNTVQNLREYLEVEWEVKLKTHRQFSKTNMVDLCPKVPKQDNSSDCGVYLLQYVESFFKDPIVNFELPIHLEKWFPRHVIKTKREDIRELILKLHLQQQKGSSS
SENP8 block-2: inhibitors of human SENP8 protease; Q96LD8; recombinant SENP8, Nedd8 substrate fluorescence; inhibition, % at 20 µM; 0.64% of 360,000 active; in the data active = inhibition mostly above about 40%, no sharp cut-off; inactive = mostly below about 27%
SENP6 block: SENP6 protease inhibition. Recombinant SENP6 catalytic domain, aminoluciferin luminescence. inhibition, % at 10 µM. 1.8% of 330,000 active. AID 2599;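 active = inhibition above about 50% at the single tested dose, limit read from the data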;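 note: plate controls were DMSO wells with enzyme for no effect and DMSO wells lacking enzyme for full effect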
* = called active by the depositor. The list is not random: actives were taken first. Their share in the collection is about 2.3%.

How did O=c1[nH]c(Nc2ccccn2)cc2ccccc12 do in these assays?
SENP8 block-1: 87*; LGR2 antag: -64; SENP7 block: 93*; SENP8 block-2: -499; SENP6 block: 91*

How did O=C1C(Cl)=C(NCCCO)C(=O)c2ccccc21 do in these assays?
HSP90 refold inh: 7; SENP8 block-1: 28; SENP7 block: 41; SENP8 block-2: 83*; SENP6 block: 41

Results for COc1ccc(NC(=S)NC(NC(=O)c2cccc3ccccc23)C(Cl)(Cl)Cl)c([N+](=O)[O-])c1 (stereo not drawn) ?
HSP90 refold inh: 2; SENP8 block-1: -2; SENP7 block: 5; SENP8 block-2: 16; SENP6 block: -22

How did C[C@@H]1CN([C@@H](C)CO)C(=O)c2cc(NC(=O)Cc3ccccc3)ccc2O[C@@H](C)CCCCO[C@H]1CN(C)Cc1ccc2c(c1)OCO2 do in these assays?
LGR2 antag: -31

How did O=C(NCC1COc2ccccc2O1)C1C2C=CC3(CN(Cc4ccccc4Cl)C(=O)C13)O2 (stereo not drawn) do in these assays?
HSP90 refold inh: 5; SENP8 block-1: -2; SENP7 block: -9; SENP8 block-2: 4; SENP6 block: 8

How did C[C@H]1CN([C@@H](C)CO)C(=O)c2cc(NC(=O)C3CC3)ccc2O[C@H]1CN(C)C(=O)Nc1ccccc1 do in these assays?
LGR2 antag: -7

Results for COc1ccc(NC(=O)/C(Cl)=C(/Cl)S(=O)Cc2ccc(Cl)cc2)cn1 (stereo not drawn) ?
HSP90 refold inh: 2; SENP8 block-1: 5; LGR2 antag: 101*; SENP7 block: -5; SENP8 block-2: 3; SENP6 block: 11

How did C[C@@H]1CN([C@@H](C)CO)C(=O)c2cc(NS(=O)(=O)c3cccs3)ccc2O[C@@H]1CN(C)Cc1ccc(-c2ccccc2)cc1 do in these assays?
LGR2 antag: 0

How did CCc1c(O)nc2sc3ccccc3n2c1=O do in these assays?
HSP90 refold inh: -2; SENP8 block-1: 1; LGR2 antag: -24; SENP7 block: 0; SENP8 block-2: 40*; SENP6 block: -3

How did O=C1NN(c2ccc(Cl)c(Cl)c2)C(=O)/C1=C/c1cccc(OC(=O)c2cccs2)c1 do in these assays?
HSP90 refold inh: 1; SENP8 block-1: 18; SENP7 block: -3; SENP6 block: 14

Results for COc1ccc(N=Nc2c(N)nn(C)c2N)cc1 ?
LGR2 antag: -102; SENP8 block-2: 51*

Results for CN1C(=O)C(N=Nc2ccccc2C(=O)O)N(C)C1=S (stereo not drawn) ?
HSP90 refold inh: -2; SENP8 block-1: 86*; LGR2 antag: -4; SENP7 block: 22; SENP8 block-2: 13; SENP6 block: 89*

Results for Nn1cnnc1N/N=C/c1cc(Br)cc(Br)c1O ?
HSP90 refold inh: 68*; SENP8 block-1: 2; SENP7 block: -2; SENP8 block-2: -21; SENP6 block: -25

What do the screens show for `O=C1C(=O)c2cccnc2-c2ncccc21`?
LGR2 antag: 100*; SENP8 block-2: 110*

What do the screens show for `CC(C)(c1ccccc1)c1ccc(OCC(O)CNC2CCN(Cc3ccccc3)CC2)cc1` (stereo not drawn)?
HSP90 refold inh: 1; SENP8 block-1: -15; LGR2 antag: 104*; SENP7 block: -7; SENP8 block-2: 8; SENP6 block: -32

What do the screens show for `CCCC(=O)Nc1ccc2c(c1)C(=O)N(C)[C@@H]1CC[C@@H](CC(=O)NCc3ccccc3F)O[C@H]1CO2`?
LGR2 antag: 3

How did C#Cc1cccc(NC(=O)c2ccc(Cl)cc2Cl)c1 do in these assays?
HSP90 refold inh: 1; SENP8 block-1: 62*; LGR2 antag: -76; SENP7 block: 74*; SENP8 block-2: 11; SENP6 block: 73*

What do the screens show for `O=C(CSc1nnc(SCc2ccc(Cl)cc2)s1)N/N=C/c1ccc(C(=O)O)cc1`?
HSP90 refold inh: 2; SENP8 block-1: 65*; LGR2 antag: 1; SENP7 block: 37; SENP8 block-2: 13; SENP6 block: 85*

Results for Cc1ccc(Nc2nnc(-c3ccccc3N)o2)cc1C ?
HSP90 refold inh: -10; SENP8 block-1: -8; SENP7 block: 63*; SENP8 block-2: -433; SENP6 block: -3

How did S=C1c2ccccc2CN1c1ccccc1 do in these assays?
HSP90 refold inh: -3; SENP8 block-1: -8; LGR2 antag: -31; SENP7 block: 2; SENP8 block-2: 18; SENP6 block: 5

What do the screens show for `CN(C)CCOc1ccc2c(c1)C(=O)C(=Cc1ncc([N+](=O)[O-])n1C)C2`?
LGR2 antag: 100*; SENP8 block-2: 20

Results for CN(C)Cc1cn(CC[C@H]2CC[C@H](NC(=O)Nc3ccc4c(c3)OCO4)[C@@H](CO)O2)nn1 ?
LGR2 antag: 6

What do the screens show for `O=C(Nc1ccc2nccnc2c1)c1cnccn1`?
HSP90 refold inh: 10; SENP8 block-1: -21; SENP7 block: -1; SENP8 block-2: -39; SENP6 block: -4

How did O=C(/C=C/Nc1ccccc1F)c1ccc(Br)cc1 do in these assays?
HSP90 refold inh: -4; LGR2 antag: 42; SENP8 block-2: -51

Results for COc1ccc(NC(=O)c2cc(-c3cc(Cl)ccc3OC)n[nH]2)cc1OC ?
LGR2 antag: 27; SENP8 block-2: 22

What do the screens show for `COCCNC(=O)C[C@H]1CC[C@H]2[C@@H](COC[C@H](O)CN2C(=O)Nc2ccc3c(c2)OCO3)O1`?
LGR2 antag: 3

What do the screens show for `O=C(Nc1cccnc1)c1ccc(Br)s1`?
HSP90 refold inh: -2; SENP8 block-1: -14; SENP7 block: 3; SENP8 block-2: 12; SENP6 block: 11

What do the screens show for `CC(C)n1cnc2cc(NCc3nc4ccccc4n3C)ccc21`?
HSP90 refold inh: 16*; SENP8 block-1: 25; LGR2 antag: -15; SENP7 block: 47; SENP8 block-2: -10; SENP6 block: 62*

How did O=C(O)c1ccc(-c2nc3ccccc3[nH]2)cc1 do in these assays?
HSP90 refold inh: -8; SENP8 block-1: 62*; LGR2 antag: 10; SENP7 block: 73*; SENP8 block-2: -448; SENP6 block: 75*

What do the screens show for `C=CCSc1nc2ccccc2n1C(=O)/C=C/c1cc(OC)c(OC)c(OC)c1`?
HSP90 refold inh: 5; SENP8 block-1: -8; LGR2 antag: 96*; SENP7 block: -8; SENP8 block-2: -1; SENP6 block: -4

What do the screens show for `C[C@H](CO)N1C[C@H](C)[C@@H](CN(C)C(=O)Nc2cccc3ccccc23)Oc2c(NC(=O)Nc3ccc(C(F)(F)F)cc3)cccc2C1=O`?
LGR2 antag: 27
